Test results: PubChem BioAssay AID2025 (NMMLSC, 2009)
About 980 (0.3%) of roughly 330,000 compounds were called active.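 How the source made its calls: active means percent response vs DMSO below 50%; inconclusive means fewer than 70 events counted for the yeast strain; inactive means the rest.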 The full list was thinned out, with actives kept by preference.

Experiment: compounds altering RPL19A-GFP fluorescence, TOR branch – cell-based, S. cerevisiae, multiplex flow cytometry, MLPCN, primary screen (AID 2025);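 further: median channel GFP fluorescence of the barcoded RPL19A-GFP strain; ratio of sample median GFP to plate DMSO average so 100% = DMSO; lower means less RPL19A-GFP as with rapamycin TOR inhibition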
Details: S. cerevisiae RPL19A-GFP strain, 3 h, at 10 µM, hits give low values

Percent response vs DMSO, inactive:
Cc1cc(C)cc(N(CC(=O)NC2CCCC2)C(=O)CCC(=O)Nc2nccs2)c1 103%
CCCS(=O)(=O)N1CCCC(C(=O)NCCN2CCCCC2C)C1 (stereo not given) 104%
COc1cccc(N=c2oc3c(C)ncc(CO)c3cc2C(N)=O)c1 95%
C=CCc1cccc(/C=N/NC(=O)COc2ccc(-n3cnnn3)cc2)c1O 105%
Cc1cccn2c(=O)c3cc(C#N)c(=NC(=O)c4cccnc4)n(CC4CCCO4)c3nc12 (stereo not given) 97.3%
CCOc1ccccc1NC(=O)C12CC3CC(C1)CC(c1ccc(C)cc1)(C3)C2 101%
C=CC[C@H](CC(=O)N(CCO)Cc1ccccc1)C(=O)N[C@@H](COC(=O)[C@@H](CC=C)Cc1ccc(F)cc1)Cc1ccccc1 96%
CCCc1nn2c(=O)cc(CSCC(=O)Nc3cccc(C)c3)nc2s1 98%
COc1ccccc1NC(=S)N1CCN(c2ccc(F)cc2)CC1 106%
Cc1ccc(SCCSc2ncccn2)cc1 109%
CC(=O)Nc1ccccc1C(=O)C(=O)Nc1ccc(F)cc1 105%
Cc1c(C)n2c(SCC(=O)NC3CCCC3)nnc2[nH]c1=O 88%
O=C(NCc1ccccn1)c1ccc2nc(-c3ccco3)c(-c3ccco3)nc2c1 99.4%
Cc1oc(-c2ccccc2F)nc1CS(=O)CC(=O)NCCN1CCCCC1C (stereo not given) 100%
COc1ccc(C2=Nn3c(nnc3-c3ccccc3OC)SC2)cc1OC1CCCC1 92.8%
COc1ccccc1CN1CCN(Cc2cc(OC)c(OC)cc2OC)CC1 106%
Cn1c(=O)oc2cc(S(=O)(=O)NCCC(=O)NCc3ccccc3Cl)ccc21 106%
O=C(Cc1ccccc1)NNS(=O)(=O)c1ccc([N+](=O)[O-])cc1 97.4%
O=C(CNC(=O)c1ccccc1)Oc1ccc([N+](=O)[O-])cc1 103%
CCOC(=O)C1CCN(C(=O)CN2C(=O)c3cccnc3Oc3ccc(C)cc32)CC1 97.7%
CCCc1noc2c1/C(=N\O)CCC2 98.8%
CC(CN1CCOCC1)OC(=O)c1ccc(C(C)(C)C)cc1 (stereo not given) 105%
CN1CCN(C2Cc3ccc(Cl)cc3Sc3ccc(F)cc32)CC1 (stereo not given) 100%
CCC(c1nnnn1Cc1ccccc1)N(Cc1cc2cc(OC)ccc2[nH]c1=O)CC1CCCO1 (stereo not given) 94.8%
CNC[C@H](CC1CCCCC1)NC[C@H](NCCC1CCCC1)[C@H](C)O 93.9%
CCOC(=O)C1CCCCN1Cc1ccc(OC)c(OC)c1OC (stereo not given) 94.8%
O=C(c1ccccc1)N1CCN(c2ccc([N+](=O)[O-])c(NCc3ccco3)c2)CC1 98.5%
O=C1CC(=O)Nc2cc(S(=O)(=O)N3CCN(c4cccc(C(F)(F)F)c4)CC3)ccc2N1 97.6%
COc1ccc(CN2CCCC(C(=O)c3ccc(Cl)cc3)C2)cc1Cn1cncn1 (stereo not given) 105%
Cc1cc(-c2ccc(C)c(S(=O)(=O)Nc3ccc(S(N)(=O)=O)cc3)c2)on1 99%
CNS(=O)(=O)c1cccc(C(=O)NC2CCCc3ccccc32)c1 (stereo not given) 101%
O=C(COC(=O)CNC(=O)C1CCCCC1)Nc1cccc(F)c1 100%
Cc1ccccc1S(=O)(=O)N1[C@@H](c2cccc(Cl)c2)C(C(=O)O)=CC[C@H]1c1ccc(Cl)cc1 99.8%
Cc1cccc(C(=O)NC(=S)N(C)C2CCCCC2)c1 96.9%
O=C1CN(C(=O)COc2c(Cl)cccc2Cl)c2ccccc2N1 91.8%
COC(=O)C1=C(N)Oc2c(oc(CO)cc2=O)C1c1c(F)cccc1Cl (stereo not given) 103%
N#Cc1ccc(C(=O)Nc2nc(-c3cccs3)c(C(=O)C(F)(F)F)s2)cc1 97.5%
C=CCNC(=O)C12CC3CC(C1)CC(C(=O)NCC=C)(C3)C2 98.2%
CC(C)=CCCC1(C)C=Cc2c(ccc3c2[nH]c2cc(O)c(C)cc23)O1 (stereo not given) 97.2%
O=C(CCC(=O)N1CCN(S(=O)(=O)c2ccccc2)CC1)NC1CCCc2ccccc21 (stereo not given) 101%
COc1ccc2[nH]c(=O)c(C3c4cc(OC)c(OC)cc4CCN3C(=O)c3ccco3)cc2c1 (stereo not given) 103%
COc1cc(C(C(=O)NC2CCCC2)N(C(=O)c2ccco2)c2ccccc2C(C)=O)cc(OC)c1OC (stereo not given) 108%
O=C(c1cc2ccccc2o1)N1CCN(c2cccc(C(F)(F)F)c2)CC1 98.3%
CCOC(=O)C1Nc2ccc(C(F)(F)F)cc2C2C=CCC12 (stereo not given) 93.3%

Percent response vs DMSO, active:
Cc1cc(C)cc(N(CC(=O)NC2CCCC2)C(=O)CCC(=O)Nc2cc(C)on2)c1 46.1% [may fluoresce violet]
COc1ccccc1CN1CCCC(N2CCN(c3ccc(F)cc3)CC2)C1 (stereo not given) 30.8% [may fluoresce violet]
CCOC(=O)c1c(CN2CCOCC2)n(-c2ccccc2)c2ccc(O)cc12 14.2% [may fluoresce violet]
O=C(CS(=O)(=O)c1cn(Cc2cccc(F)c2)c2ccccc12)N1CCCCC1 43% [may fluoresce violet]
CC(C)c1ccc(C2C(C#N)=C(N)Oc3c2oc(CO)cc3=O)cc1 (stereo not given) 44% [may fluoresce violet]
Cc1nc2c(ncn2-c2ccccc2)c(=O)n1NC(=O)CN1CCCC1 27.7% [may fluoresce violet]
CC(=O)O[C@]1(C(C)=O)CC[C@H]2[C@@H]3C=C(C)C4=CC(=O)CC[C@]4(C)[C@H]3CC[C@@]21C 33% [may fluoresce violet]
CCc1ccc(OCC2c3cc(OC)c(OC)cc3CCN2C(C)=O)cc1 (stereo not given) 42.9% [may fluoresce violet]
FC(F)(F)Oc1ccc(-c2cn3cccnc3n2)cc1 30.4% [may fluoresce violet]
Cc1ccc(C(=O)Nc2c(C#N)c(C)c(C)n2Cc2ccccc2)cc1 43.3% [may fluoresce violet]
COCCNC(=O)Nc1ccc2nc(-c3ccco3)c(-c3ccco3)nc2c1 23.4% [may fluoresce violet]
